Sampled rows, rich in hits. Any-hit rate of the full collection: about 3.2%.
CRFR2-BP antag: antagonists of CRF-BP/CRF-R2 complex, primary screen, cell-based, HEK293, calcium dye fluorescence, uHTS; 0.59% of 350,000 active; inhibition, % at 11.8 µM; AID 588475, 2011; CRF-induced calcium fluorescence;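 active = inhibition of the ligand-induced calcium signal above about 50% at the single tested concentration, limit read from the data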
FAS TE block: FAS thioesterase domain inhibitors, primary screen, biochemical, fluorescence intensity, uHTS; Fatty acid synthase (Homo sapiens), P49327; recombinant FAS-TE, OMFH fluorogenic substrate, fluorescence endpoint; inhibition, % at 15 µM; 0.67% of 360,000 active;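 active = compounds whose normalised, plate-corrected inhibition of enzyme fluorescence in the single-dose primary screen is 50% or more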;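 also: 0% = DMSO with enzyme and 100% = substrate without enzyme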
PfGluPho inh: PfG6PD enzyme inhibitors, primary screen, biochemical, fluorescence intensity, uHTS. glucose-6-phosphate dehydrogenase-6-phosphogluconolactonase (Plasmodium falciparum 3D7). PfGluPho enzyme, NADPH resazurin-diaphorase fluorescence. inhibition, % at 20 µM. 0.78% of 350,000 active. AID 504690, 2011;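 active = inhibition reaching at least a set limit at 20 µM in the primary screen, cut at about 59% in these data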;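 also: 0% = DMSO wells with substrate and 100% = DMSO wells lacking glucose-6-phosphate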
aDG glyco up: activators of alpha-DG glycosylation, primary screen, uHTS, Pro5-aDG cells, AlphaScreen. 0.22% of 360,000 active. AID 624168, 2012. activation, % at 10 µM. alpha-DG glycosylation AlphaScreen (IIH6); 0% Pro5, 100% B10-LARGE cell signal;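 active = activation of at least 8% versus controls, or a plate z-score of at least 8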;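 also: Pro5 are CHO cells carrying HIG-tagged alpha-DG that lacks glycosylation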
CRFR2-BP ag: agonists of CRF-BP/CRF-R2 complex, primary screen, cell-based, HEK293, calcium dye fluorescence, uHTS; calcium dye fluorescence (FLIPR); percent of saturating CRF peptide response; activation, % at 13.2 µM; 0.46% of 350,000 active;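 active = activation of at least 50%, plus an integration ratio under a set limit after plate pattern correction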;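 also: plate controls were neutral control wells without compound for no effect and CRF at EC100 for full effect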
H9c2 protect: cardioprotection against H2O2-induced cell death, primary screen, uHTS, H9c2 cells, ATPLite luminescence; H9c2 cardiomyocytes, H2O2 injury protection, 2 h; protection from H2O2 cell death, % at 20 µM; 0.63% of 360,000 active; AID 588492, 2011;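 active = compounds giving at least 50% protection of heart cells from peroxide-induced death in the single-dose screen, raw or plate-pattern-corrected value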;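 also: 0% = DMSO wells with peroxide and 100% = DMSO wells without peroxide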
FAS-TE inh conf: FAS thioesterase domain inhibitors, confirmation, biochemical, fluorescence intensity, single concentration; recombinant FAS-TE, OMFH fluorogenic substrate; inhibition, % at 15 µM; shares compounds with FAS TE block; 45% of 2,300 active;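 active = compounds inhibiting the enzyme by at least 50% at 15 µM in any one of the replicates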;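 also: 0% = enzyme with DMSO only and 100% = wells lacking enzyme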
* = called active by the depositor.

For O=C(N/N=C/c1ccc(Br)o1)/C(=C/c1ccc([N+](=O)[O-])cc1)NC(=O)c1ccccc1 the results were CRFR2-BP antag 9.9, FAS TE block 57.8*, PfGluPho inh 6.5, aDG glyco up -0.1, CRFR2-BP ag -0.4, H9c2 protect 0.6 and FAS-TE inh conf 31.6*.
For COc1ccc(S(=O)(=O)N(C(=O)c2ccco2)c2cc3sc(=O)oc3c3ccccc23)cc1 the results were CRFR2-BP antag -19.8, FAS TE block 89.8*, PfGluPho inh 52.2, aDG glyco up 7.6*, CRFR2-BP ag -0.5, H9c2 protect -5.8 and FAS-TE inh conf 33.0.
For O=C(NCC1CCCCC1)C1(CC2CC(c3ccc(Cl)cc3)=NO2)CCNCC1 (stereo unspecified) the results were CRFR2-BP antag 9.0, FAS TE block 1.6, PfGluPho inh -1.2, aDG glyco up 0.9, CRFR2-BP ag -0.3 and H9c2 protect -9.2.
Screening CCOC(=O)c1c(NC(=O)c2ccccc2)sc2c1CCc1ccccc1-2 returned CRFR2-BP antag -18.0, FAS TE block 29.7, PfGluPho inh 58.0, aDG glyco up -0.3, CRFR2-BP ag -2.5 and H9c2 protect 0.0.
O=C(NC(=S)N1CCN(C/C=C/c2ccccc2)CC1)c1ccc(Cl)nc1 was read as CRFR2-BP antag 8.8, FAS TE block -2.0, PfGluPho inh -6.2, aDG glyco up 0.6, CRFR2-BP ag -0.4 and H9c2 protect -3.1.
Screening Cc1ccc(C(=O)N(CC(=O)Nc2ccc(Cl)c(Cl)c2)Cc2ccco2)cc1 returned CRFR2-BP antag -31.3, FAS TE block 32.7, PfGluPho inh -7.0, aDG glyco up 1.2, CRFR2-BP ag -0.3 and H9c2 protect -6.3.
OCCC1CN(Cc2nc(-c3ccccc3)cs2)CCN1C1CCCC1 (stereo unspecified) was read as CRFR2-BP antag -1.6, FAS TE block -6.3, PfGluPho inh 9.3, aDG glyco up -0.1, CRFR2-BP ag 1.1 and H9c2 protect -2.8.
CCCOc1ccc(NC(=O)CC2C(=O)N(CC)C(=S)N2Cc2cccs2)cc1 (stereo unspecified) was read as CRFR2-BP antag -36.3, FAS TE block 59.2*, PfGluPho inh 13.0, aDG glyco up 0.2, CRFR2-BP ag 0.1, H9c2 protect -4.2 and FAS-TE inh conf 65.2*.
Cc1ccc2c(c1)C(c1ccccc1)N(C(=O)c1cccc([N+](=O)[O-])c1)CC(=O)N2 (stereo unspecified) was read as CRFR2-BP antag -5.7, FAS TE block 78.2*, PfGluPho inh 8.0, aDG glyco up -0.4, CRFR2-BP ag -0.1, H9c2 protect 13.3 and FAS-TE inh conf 87.1*.
COc1ccc(/C=C(\NC(=O)c2ccc([N+](=O)[O-])cc2)C(=O)NCCN2CCOCC2)cc1 was read as CRFR2-BP antag 13.2, FAS TE block 64.3*, PfGluPho inh -6.5, aDG glyco up 2.2, CRFR2-BP ag -0.6, H9c2 protect 4.3 and FAS-TE inh conf 73.4*.
For CCOc1ccc(C(=O)NCC(=O)OCC(=O)Nc2ccc(C)c(S(=O)(=O)N(C)C)c2)cc1 the results were CRFR2-BP antag -24.4, FAS TE block -9.8, PfGluPho inh 9.6, aDG glyco up 0.0, CRFR2-BP ag -1.8 and H9c2 protect -5.6.
`O=C(NN=Cc1ccccc1O)c1cccc([N+](=O)[O-])c1` gave CRFR2-BP antag 3.8, FAS TE block 61.2*, PfGluPho inh -24.5, aDG glyco up 2.2, CRFR2-BP ag 1.4, H9c2 protect 31.3 and FAS-TE inh conf 3.7.
COc1ccc(NC(=O)c2cccc(S(=O)(=O)NCc3ccccc3)c2)cc1S(N)(=O)=O was read as CRFR2-BP antag -5.9, FAS TE block -4.5, PfGluPho inh -0.5, aDG glyco up -0.2, CRFR2-BP ag -1.1 and H9c2 protect 4.6.
For COc1cc(Br)cc(C(=O)N2CCc3ccccc32)c1OC the results were CRFR2-BP antag -0.4, FAS TE block 0.3, PfGluPho inh 14.8, aDG glyco up -0.1, CRFR2-BP ag -2.2 and H9c2 protect 0.4.
Screening O=C(O)c1ccc(Cl)c(NC(=S)NC(=O)c2cccc(COc3ccccc3)c2)c1 returned CRFR2-BP antag 52.0*, FAS TE block 61.1*, PfGluPho inh -25.0, aDG glyco up -0.2, CRFR2-BP ag -5.8, H9c2 protect -2.6 and FAS-TE inh conf 71.8*.
Screening Cc1ccc2cc(COC(=O)c3cccc([N+](=O)[O-])c3)c(=O)[nH]c2c1 returned CRFR2-BP antag -8.9, FAS TE block 62.9*, PfGluPho inh -6.7, aDG glyco up 0.0, CRFR2-BP ag -1.1, H9c2 protect -2.4 and FAS-TE inh conf 27.0.
For Cc1ccc(S(=O)(=O)c2nnn3c2nc(NCCCN2CCCC2=O)c2ccccc23)cc1C the results were CRFR2-BP antag 7.7, FAS TE block 70.9*, PfGluPho inh -0.5, aDG glyco up -0.2, CRFR2-BP ag 0.8, H9c2 protect 15.1 and FAS-TE inh conf 69.1*.
COc1ccc2[nH]c3c(c2c1)CCN1C(=O)C(CC(=O)NCc2ccco2)C[C@H](C(=O)N2CCOCC2)[C@@]31CCC1CCCC1 (stereo partly specified) was read as CRFR2-BP antag -11.4, FAS TE block 64.6*, PfGluPho inh 20.7, aDG glyco up -0.2, CRFR2-BP ag -1.0, H9c2 protect -6.6 and FAS-TE inh conf 76.3*.
Screening CCOc1cc(C(=O)N2CCC(CC3CC(c4ccc(Cl)cc4)=NO3)(C(=O)NCC3CCCCC3)CC2)cc(OCC)c1OCC (stereo unspecified) returned CRFR2-BP antag -4.2, FAS TE block 21.3, PfGluPho inh 8.0, aDG glyco up 0.4, CRFR2-BP ag 1.7 and H9c2 protect -2.1.
COCc1cc(C)nc(SCC(=O)Oc2ccccc2)c1C#N was read as CRFR2-BP antag 4.4, FAS TE block -4.9, PfGluPho inh -3.8, aDG glyco up -0.1, CRFR2-BP ag 2.2 and H9c2 protect 5.2.
`COc1ccc(CCN(Cc2cc3cc(C)cc(C)c3nc2Cl)C(=O)C2CC2)cc1` gave CRFR2-BP antag -3.1, FAS TE block 19.6, PfGluPho inh 10.5, aDG glyco up 0.2, CRFR2-BP ag 6.5 and H9c2 protect -12.6.
`c1ccc(NN(Cc2ccncc2)c2ccccc2)cc1` gave CRFR2-BP antag -8.7, FAS TE block 2.9, PfGluPho inh 16.0, aDG glyco up 0.0, CRFR2-BP ag -0.7 and H9c2 protect -6.0.
